Reference: PubChem BioAssay AID463173 (ICCB-Longwood Screening Facility, Harvard Medical School, 2010)
Out of some 52,000 compounds screened, about 4,300 (8.3%) were called active. Shown is part of a subset that was picked to be rich in actives. Values without a mark were called inactive. No stated cut-off is given here; in the data, active means survival mostly below about 52% (no sharp cut-off); inactive means mostly above about 56%.

system: DeltatarO mutant; assay: growth inhibition of S. aureus wild type versus tarO mutant, primary screen, teichoic acid synthesis inhibitors, RN4220, OD600 (AID 463173); settings: OD600, 18 h, active compounds read low, screened at 18.75 µg/mL (by protocol)

Structure (SMILES) | survival
Cc1cccc(C)c1Nc1nc2ccccc2nc1NS(=O)(=O)c1ccccc1 | 79%
Cc1c(NC(=O)c2cc(-c3ccccc3O)on2)c(=O)n(-c2ccccc2)n1C | 51% (active)
Cc1cccc(NC(=O)CCCCCn2c(=O)[nH]c3ccsc3c2=O)c1 | 33% (active)
CCc1cccc(C)c1NC(=O)CCn1c(=O)c2cccn2c2ccccc21 | 58%
Cc1cccc(N(C(=O)c2csnn2)C(C(=O)NC2CCCCC2)c2ccco2)c1 (stereo not given) | 87%
COc1ccc(S(=O)(=O)N2CCC(Oc3ccc(-n4cnnn4)cc3)CC2)cc1OC | 77%
CCC(C)[C@@H](C(=O)Nc1ccc(C)cc1)N1Cc2ccccc2C1=O (stereo not given in full) | 74%
CCCCn1c(SCC(=O)NCCCOC)nc2c(sc3ccccc32)c1=O | 128%
CC(=O)c1ccc(NC(=O)c2cc(-c3ccc4c(c3)OCO4)on2)cc1 | 67%
O=S(=O)(c1ccccc1)c1nc(-c2ccccc2Cl)oc1N1CCCCCC1 | 27% (active)
CN(C)S(=O)(=O)N(CC(=O)NCCSCc1cccc(Cl)c1)c1ccccc1 | 57%
O=C(Nc1ccccc1C(F)(F)F)C1CCN(S(=O)(=O)c2ccccc2)CC1 | 49% (active)
COc1ccc(OC)c(NC(=O)CCn2cccn2)c1 | 47% (active)
COc1ccccc1NC(=O)Cn1nnc(C(=O)Nc2ccccc2Br)c1N | 89%
CCN1CCN(c2oc(-c3ccc(COc4ccccc4C)o3)nc2C#N)CC1 | 82%
CCOc1ccccc1C(=O)N(Cc1ccco1)Cc1ccco1 | 73%
O=C(CN1C(=O)COc2ccc(S(=O)(=O)N3CCOCC3)cc21)N1CCN(c2ccccc2)CC1 | 116%
COc1ccccc1-c1nc(CNC(=O)Nc2ccccc2)c(C)o1 | 98%
Cc1ccc(NC(=O)C2CCCN2S(=O)(=O)c2ccc3c(c2)n(C)c(=O)c(=O)n3C)cc1C (stereo not given) | 115%
O=C(C1CCN(c2nc3ccccc3[nH]2)CC1)N1CCN(c2cccc(Cl)c2)CC1 | 8% (active)
Cc1cccc(-c2nc(CSc3nncn4c3cc3sccc34)c(C)o2)c1 | 75%
Cn1cc(S(=O)(=O)c2ccccc2)c(=O)c2cc(F)c(N3CCN(c4ccccc4)CC3)cc21 | 116%
COc1ccc(CNC(=O)c2cc(-c3ccc(C)cc3)nc3n[nH]c(-c4ccc(Br)cc4)c23)cc1 | 74%
CCN(c1ccccc1)C(CNS(=O)(=O)c1ccccc1)c1ccccc1 (stereo not given) | 71%
CC(=O)c1ccc(N2CCN(C(=O)C3CCN(S(=O)(=O)c4cn(C)cn4)CC3)CC2)cc1 | 69%
O=C(Nc1ccc2oc(-c3cccnc3)nc2c1)c1ccc(-c2ccccc2)o1 | 45% (active)
COc1ccc(-n2c(SCc3nc(-c4ccc(Cl)cc4)no3)nnc2-c2ccncc2)cc1 | 49% (active)
CC(C)(C)c1ccc(C(=O)NCC(c2ccco2)S(=O)(=O)c2ccccc2)cc1 (stereo not given) | 101%
Cc1ccc(-c2csc(NC3OC(=O)c4c#cccc43)n2)cc1 (stereo not given) | 94%
CC(=O)Nc1c(C)nn(-c2ccccc2)c1N1CCC(C(=O)NCc2ccc(F)cc2)CC1 | -1% (active)
